In publication PMC5540273 (PLoS ONE, 2017):

Columns and labels:
Conditions in all cases: concentration: 1 μM, replicates: in singlicate; n = 1
PCTK2 = tested on: T1, PCTK2
T1 construct: gene CDK17

PCTK3 = tested on: T2, PCTK3
T2 construct: gene CDK18

PDGFRA = tested on: PDGFRA
PDGFRB = tested on: PDGFRB
PDPK1 = tested on: PDPK1
PFTAIRE2 = tested on: PFTAIRE2
PFTK1 = tested on: T3, PFTK1
T3 construct: gene CDK14

PHKG1 = tested on: PHKG1
PHKG2 = tested on: PHKG2
PIK3C2B = tested on: PIK3C2B
PIK3C2G = tested on: PIK3C2G
PIK3CA = tested on: PIK3CA
PIK3CB = tested on: PIK3CB
PIK3CD = tested on: PIK3CD
PIK3CG = tested on: PIK3CG
PIK4CB = tested on: T4, PIK4CB
T4 construct: gene PI4KB

PIKFYVE = tested on: PIKFYVE
PIM1 = tested on: PIM1
PIM2 = tested on: PIM2
PIM3 = tested on: PIM3
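Note: KINOMEscan kinase panel screen.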

SMILES	%Inh (PCTK2)	%Inh (PCTK3)	%Inh (PDGFRA)	%Inh (PDGFRB)	%Inh (PDPK1)	%Inh (PFTAIRE2)	%Inh (PFTK1)	%Inh (PHKG1)	%Inh (PHKG2)	%Inh (PIK3C2B)	%Inh (PIK3C2G)	%Inh (PIK3CA)	%Inh (PIK3CB)	%Inh (PIK3CD)	%Inh (PIK3CG)	%Inh (PIK4CB)	%Inh (PIKFYVE)	%Inh (PIM1)	%Inh (PIM2)	%Inh (PIM3)
COc1ccc(CNC(=O)NC2CCN(c3ccnc(Nc4ccc(F)cc4)n3)CC2)cc1 [GSK1379788]	0%	0%	0%	35%	0%	0%	13%	0%	0%	0%	0%	0%	0%	0%	0%	0%	6%	0%	0%	0%
CCCCc1nn2ncccc2c1-c1ccnc(Nc2ccc(N3CCN(C)CC3)cc2)n1 [GW684941]	37%	16%	98.8%	100%	0%	0%	0%	20%	4%	66%	0%	0%	0%	41%	0%	74%	51%	0%	0%	0%
C[C@@H](Oc1cc(-n2cnc3cc(-c4ccnc(NCCS(C)(=O)=O)c4)ccc32)sc1C(N)=O)c1ccccc1Cl [GSK907232]	9%	25%	71%	97.4%	28%	14%	12%	0%	2%	0%	0%	0%	0%	39%	1%	9%	0%	19%	0%	27%
COc1ccc(-c2coc3ccc(-c4nnc(SCc5ccc(OC)c(C(F)(F)F)c5)o4)cc23)cc1	9%	9%	23%	16%	12%	0%	19%	3%	4%	0%	13%	0%	27%	11%	0%	0%	0%	0%	18%	4%
Cc1ccc(F)c(C(=O)Nc2cccc(-c3nn4ccccc4c3-c3ccnc(Nc4cccc(F)c4)n3)c2)c1F [GSK361061]	0%	16%	6%	99.7%	11%	18%	11%	14%	6%	0%	0%	0%	0%	0%	0%	0%	0%	24%	0%	7%
O=C(Nc1cccc(Oc2ccc3nc(NC(=O)C4CC4)cn3n2)c1)c1ccccc1C(F)(F)F	0%	6%	99.7%	100%	0%	7%	0%	18%	6%	0%	0%	0%	0%	0%	0%	0%	0%	0%	0%	0%
COc1ccc(Nc2nccc(N3CCC(NC(=O)Nc4cccc(OC)c4)C3)n2)cc1 (stereo not shown) [GSK1379742]	0%	21%	0%	23%	15%	10%	2%	17%	0%	13%	0%	0%	0%	0%	0%	1%	0%	0%	0%	3%
Cn1cc(-c2[nH]c3cc(NC(=O)[C@H](N)C4CCCCC4)cc4c3c2C=NNC4=O)cn1	0%	0%	99.7%	100%	75%	5%	5%	65%	23%	49%	0%	0%	9%	6%	0%	0%	1%	39%	0%	46%
